# Experimental data taken from PubChem BioAssay (NCI).
# Several values for one entry are separate records, joined by “and”; a condition that tells them apart may be missing. Equal values may be shown once. Compounds without any hit were thinned out: in the full panel of roughly 79,000, 15% have a hit. Unmarked numbers belong to inactive results. Activity calls are given as the source filed them. Rule as the data show it: active = growth inhibition above about 70%; inactive = the rest.
# Legend:
# [1] = NCI Yeast Anticancer Drug Screen. Data for the rad50 strain (AID 155);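 also: 0% = growth of vehicle-only cultures of the same strain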; conditions: S. cerevisiae rad50 strain growth inhibition; at 50.0 µM; active compounds read high
# In short: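 Compounds were tested on a yeast strain with an engineered DNA damage repair alteration; the reported value is growth inhibition normalised to vehicle treatment.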
# [2] = NCI Yeast Anticancer Drug Screen. Data for the mec2-1 strain (AID 157); conditions: S. cerevisiae mec2-1 strain, at 50.0 µM, active compounds read high
# In short: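 Vehicle-treated cultures served as reference for growth inhibition of compound-exposed mec2-1 yeast.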
# [3] = NCI Yeast Anticancer Drug Screen. Data for the sgs1 mgt1 strain (AID 161);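 also: 0% = growth of cultures given vehicle only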; conditions: S. cerevisiae sgs1 mgt1 strain, at 50.0 µM, active compounds read high
# In short: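 Read-out: growth inhibition vs vehicle controls. Cells: mutant yeast strain deficient in DNA damage repair.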
# [4] = NCI Yeast Anticancer Drug Screen. Data for the cln2 rad14 strain (AID 165);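 also: 0% = growth equal to vehicle treated cultures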; conditions: S. cerevisiae cln2 rad14 strain, at 50.0 µM, active compounds read high
# In short: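 Each compound was tested on cln2 rad14 yeast. Inhibition of growth was calculated against vehicle-exposed controls.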
# [5] = NCI Yeast Anticancer Drug Screen. Data for the bub3 strain (AID 167); conditions: S. cerevisiae bub3 mutant strain, at 50.0 µM, active compounds read high
# In short: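 Growth of a checkpoint-deficient yeast mutant is measured after compound exposure. Values represent inhibition relative to vehicle.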
# [6] = NCI Yeast Anticancer Drug Screen. Data for the mlh1 rad18 strain (AID 175); conditions: S. cerevisiae mlh1 rad18 strain growth inhibition; at 50.0 µM; active compounds read high
# In short: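 Vehicle-treated cultures served as the reference for growth inhibition in a yeast strain carrying DNA damage repair alterations exposed to each compound.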
SMILES,growth inhibition [1],growth inhibition [2],growth inhibition [3],growth inhibition [4],growth inhibition [5],growth inhibition [6]
[CH3][Sb]([CH3])[S]C1OC(CO)C(O)C(O)C1O (stereo unspecified),-10.3%,0.9%,29.9%,-15.8%,25.5%,-17.8%
NC(CCP(=O)(O)O)C(=O)O (stereo unspecified),1.1% and -34.8%,-3.5% and -15.6%,-5.6% and -33.7%,-3.25% and 6.1%,7.7% and -23.5%,-5.75% and -18.1%
O=[As](O)(c1cccc(Cl)c1)C1CCCCC1O (stereo unspecified),1.05%,-0.35%,5.3%,-1.95%,25.2%,34.4%
OP(=S)(OCc1ccccc1)OCc1ccccc1,18.9%,19.6%,5.95%,-13.8%,17.9%,4.55%
CN(C)CCc1ccc(Cl)cc1Cl,11.1%,14.3%,-2.5%,6.6%,3.75%,22.4%
CC1(C)N=C(NN=C2CCCCC2)SP1(=O)NNc1ncccn1 (stereo unspecified),30.1%,11.7%,25.8%,1.95%,15.1%,23.2%
CC1(C)N=C(N)N=C(N)N1c1ccc(CCc2ccc(S(=O)(=O)F)cc2)cc1,9.15%,7%,-7.3%,-6.2%,-8.7%,7.65%
CC([NH-])C[NH-].[NH2-].[NH2-].[Pt+4] (stereo unspecified),17.1%,-5.65%,-10.3%,-6.25%,5.8%,-12.3%
O=C(CC(=O)C(F)(F)F)c1cccs1.[Fe],22.1% and 27.1%,34.8% and 30.1%,33.2% and 28.4%,11.2% and 10.8%,20.9% and 21.2%,48.2% and 42.5%
O=C(O)COc1nc(Cl)c(Cl)cc1Cl,3.3%,6%,12.5%,-1.75%,15.6%,1.15%
COCCCNCCCN1CC1,2.25%,-4.4%,-6.9%,-22.7%,-22.4%,10.1%
CC1C2Cc3ccc(O)cc3C1(C)CCN2CCC(=O)c1ccccc1 (stereo unspecified),-8.85%,1.4%,-7.3%,18.2%,5.6%,9.55%
Cc1nc2ccccc2c(=O)n1-c1ccc(N(CCCl)CCCl)cc1,-0.6%,-9.25%,-17.1%,-6.9%,4.8%,4.5%
CCOP(=O)(OCC)C(=C(Cl)Cl)C(Cl)Cl,82.6% (active),85.2% (active),8.75%,37.6%,-17.1%,49.8%
[CH3][Sn]([CH3])([CH3])[O]C(=O)CNC(=O)c1ccccc1,-8.55%,-4.1%,-2.3%,27.9%,4.25%,-0.3%
O=c1oc2ccccc2c(O)c1C(c1cnc2ccccc2c1)c1c(O)c2ccccc2oc1=O,33.4%,40.2%,12.7%,26.2%,-5.7%,47%
O.O.O=C(O)CC(=O)O.[NH-]C1CCCCC1[NH-].[Pt+2] (stereo unspecified),-25.4%,-5.3%,-20.4%,-18.9%,2.75%,-28.6%
COC(=O)CNP(=O)(NCC(=O)OC)N(CCCl)CCCl,-8.2%,-14.8%,-18.6%,5.2%,-1.65%,5.7%

SMILES,growth inhibition [1],growth inhibition [2],growth inhibition [3],growth inhibition [4],growth inhibition [5],growth inhibition [6]
COc1ccc2c(c1)C(=O)C(N)C2 (stereo unspecified),2%,1.95%,0.5%,-21.6%,7.4%,20.1%
C=CC(N)=O (tested in a mixture with another compound),1.15%,-7.1%,8.2%,0.4%,15.8%,2.2%
O=c1oc2cc(O)ccc2c(O)c1C(c1cccnc1)c1c(O)c2ccc(O)cc2oc1=O,0.75%,1.25%,11.7%,-0.05%,-0.5%,-80.5%
Cc1ccc2c(O)c3c(cc2c1)C(=O)c1c2c(cc(O)c1C3=O)C1(C)OC(O2)C(O)C(N(C)C)C1O (stereo unspecified),86.7% (active),87.9% (active),90.9% (active),87.7% (active),87.8% (active),85.5% (active)
Nc1ccccc1Nc1ccccc1C(=O)[O-].Nc1ccccc1Nc1ccccc1C(=O)[O-].[Zn+2],-19.2%,-7%,-15.2%,10.2%,-29.4%,-7.55%
Oc1ccc2ccccc2c1N=Nc1ccccc1,-10.8% and 10.3%,-6.5% and -18.8%,-12.6% and -7.95%,-21.9% and -9.7%,0.9% and -18.4%,3.1% and 2.3%
O=P1(O)NP(=O)(O)NP(=O)(O)NP(=O)(O)N1,-9.45%,2.9%,-9.8%,-5.45%,-18.1%,-3.95%
C=C(C(=O)OC1CC2CCC(C1)[N+]2(C)[O-])c1ccccc1 (stereo unspecified),7.4%,-6%,-19.4%,-2.95%,3.1%,-23.3%
C#CCOC(C(=O)OC1CCN(C)CC1)(c1ccccc1)c1ccccc1,-3.5%,-11.8%,-6.45%,-36.9%,0.3%,-1.95%
Cc1cccc(C=NCCOCCOCCN=Cc2cccc(C)c2O)c1O.[Ni],-8.3%,2.65%,-13.6%,1.25%,-19.6%,-14.2%
COC(=O)C1(C(=O)OC)Cc2ccc(C)cc2C2=C1C(=O)c1ccccc1C2=O,-25.8%,-10.2%,5.5%,7.55%,-3.4%,7.85%
C=CCC1(/C(=C\CC)CCC)C(=O)NC(=O)NC1=O,15.1%,-0.3%,1.75%,-32%,-0.2%,12.3%
CCOP(=O)(OCC)C1CCC(=O)O1 (stereo unspecified),-14.2%,-20.2%,-14%,12.4%,10.6%,10.6%
NC(=NCc1ccccc1)N[N+](=O)[O-],-7.3%,3.65%,-10.6%,17.7%,30.7%,-3.15%
CCC1(c2c(F)c(F)c(N)c(F)c2F)CCC(=O)NC1=O (stereo unspecified),-11.9%,-6.25%,-1%,16.4%,-16.4%,1.6%
NC1=NC(=O)C(c2ccccc2)(c2ccccc2)O1,-1%,-8.6%,5.95%,-0.65%,-19.3%,-4.15%
O=C(CC([Se]c1ccccc1)c1ccccc1)c1ccccc1 (stereo unspecified),98% (active),88.8% (active),95.7% (active),89.4% (active),93.7% (active),98% (active)
CC(C)CNP(=S)(NCC(C)C)c1ccccc1,4.5%,12.9%,6.7%,5.55%,18.9%,21.3%
